Data: PubChem BioAssay
Active and inactive are the calls of the source.

What was measured:
[1] = system: Plasmodium falciparum Sir2 (PF13_0152, Sir2A); assay: Plasmodium falciparum Sir2A binding compounds – biochemical, small-molecule microarray, 635 nm fluorescence, primary screen (AID 1098); conditions: fluorescence 635 nm, higher = more signal;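 also: score merges spot fluorescence intensity with its signal-to-noise ratio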
[2] = probe aDKK1 binding to arrayed compounds – biochemical, biotinylated probe, 635/667 nm fluorescence, primary screen (AID 1099); conditions: small-molecule microarray, higher = more signal;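 also: score merges 667nm spot fluorescence with signal to noise across triplicate slides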
[3] = probe aCHRDL2 binding to arrayed compounds – biochemical, biotinylated probe, 635/667 nm fluorescence, primary screen (AID 1100); conditions: small-molecule microarray, higher = more signal
[4] = change in splice reporter luminescence, either direction, cell-based, HEK293, spliceosome inhibition project, primary screen (AID 1101); conditions: HEK293 splicing luciferase reporter, 24 h, higher = more signal, called active from +8 up or from −8 down;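 also: HEK293 cells carrying a splicing-competent luciferase reporter gene; test concentration not given here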
[5] = target: Fibroblast growth factor 10 (Homo sapiens) (UniProt O15520); assay: compounds binding fibroblast growth factor 10 – biochemical, small-molecule microarray, 635 nm fluorescence, primary screen (AID 1102); conditions: FGF10 binding, fluorescence 635 nm, higher = more signal
Fibroblast growth factor 10 (Homo sapiens), sequence (O15520 whole entry, looked up): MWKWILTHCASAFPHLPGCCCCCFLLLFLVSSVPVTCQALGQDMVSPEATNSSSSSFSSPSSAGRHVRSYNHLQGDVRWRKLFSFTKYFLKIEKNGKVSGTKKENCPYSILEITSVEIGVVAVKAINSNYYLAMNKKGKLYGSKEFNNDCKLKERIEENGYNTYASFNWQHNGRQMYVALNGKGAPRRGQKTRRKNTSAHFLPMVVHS

[6] = system: glycogen synthase kinase-3 (GSK3A per assay name; protocol says GSK3B); assay: compounds binding glycogen synthase kinase-3 – biochemical, small-molecule microarray, 635 nm fluorescence, GSK3A, primary screen (AID 1103); conditions: fluorescence 635 nm, higher = more signal; also: the record names both GSK3A and GSK3B
[7] = target: Epidermal growth factor receptor (Homo sapiens) (UniProt P00533); assay: compounds binding epidermal growth factor receptor – biochemical, small-molecule microarray, 635 nm fluorescence, primary screen (AID 1104); conditions: EGFR binding, higher = more signal;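 also: score merges 667 nm emission intensity with spot signal to noise over triplicate slides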
Epidermal growth factor receptor (Homo sapiens), sequence (P00533 whole entry, looked up): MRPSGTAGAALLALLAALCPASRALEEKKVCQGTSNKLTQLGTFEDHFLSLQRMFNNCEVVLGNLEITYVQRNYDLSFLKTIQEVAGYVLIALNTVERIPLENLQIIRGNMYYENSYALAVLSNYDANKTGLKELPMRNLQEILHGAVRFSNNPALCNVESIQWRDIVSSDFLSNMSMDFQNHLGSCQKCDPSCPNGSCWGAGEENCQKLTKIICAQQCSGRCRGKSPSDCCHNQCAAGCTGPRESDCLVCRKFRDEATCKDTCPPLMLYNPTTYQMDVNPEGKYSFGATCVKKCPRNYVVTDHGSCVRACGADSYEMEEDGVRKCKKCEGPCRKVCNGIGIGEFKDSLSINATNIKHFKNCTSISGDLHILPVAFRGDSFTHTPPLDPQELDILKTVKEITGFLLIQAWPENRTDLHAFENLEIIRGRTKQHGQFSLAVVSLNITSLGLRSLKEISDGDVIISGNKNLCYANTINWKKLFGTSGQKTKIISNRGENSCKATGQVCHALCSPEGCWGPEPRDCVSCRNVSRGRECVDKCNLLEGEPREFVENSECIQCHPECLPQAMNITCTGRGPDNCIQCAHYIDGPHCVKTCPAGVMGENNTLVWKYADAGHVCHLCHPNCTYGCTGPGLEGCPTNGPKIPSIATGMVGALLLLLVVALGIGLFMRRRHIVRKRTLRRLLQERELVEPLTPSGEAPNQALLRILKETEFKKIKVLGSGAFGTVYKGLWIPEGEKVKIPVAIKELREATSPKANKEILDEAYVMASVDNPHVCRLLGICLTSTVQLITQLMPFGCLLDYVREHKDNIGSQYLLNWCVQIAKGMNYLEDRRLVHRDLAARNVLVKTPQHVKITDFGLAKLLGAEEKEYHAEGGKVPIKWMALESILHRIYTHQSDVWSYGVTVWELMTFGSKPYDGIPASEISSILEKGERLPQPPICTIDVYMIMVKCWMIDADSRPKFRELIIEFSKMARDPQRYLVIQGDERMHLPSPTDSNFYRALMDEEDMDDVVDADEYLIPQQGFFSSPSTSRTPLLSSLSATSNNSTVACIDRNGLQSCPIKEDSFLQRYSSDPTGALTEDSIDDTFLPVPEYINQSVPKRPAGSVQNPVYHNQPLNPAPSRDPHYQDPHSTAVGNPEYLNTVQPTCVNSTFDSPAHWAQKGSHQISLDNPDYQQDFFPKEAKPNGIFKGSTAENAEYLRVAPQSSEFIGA

[8] = target: Follistatin-related protein 3 (Homo sapiens) (UniProt O95633); assay: compounds binding follistatin-related protein 3 – biochemical, small-molecule microarray, 635 nm fluorescence, primary screen (AID 1105); conditions: FSTL3 binding, higher = more signal;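 also: score merges emission near 667 nm and signal to noise per printed spot across three slides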
Follistatin-related protein 3 (Homo sapiens), sequence (O95633 whole entry, looked up): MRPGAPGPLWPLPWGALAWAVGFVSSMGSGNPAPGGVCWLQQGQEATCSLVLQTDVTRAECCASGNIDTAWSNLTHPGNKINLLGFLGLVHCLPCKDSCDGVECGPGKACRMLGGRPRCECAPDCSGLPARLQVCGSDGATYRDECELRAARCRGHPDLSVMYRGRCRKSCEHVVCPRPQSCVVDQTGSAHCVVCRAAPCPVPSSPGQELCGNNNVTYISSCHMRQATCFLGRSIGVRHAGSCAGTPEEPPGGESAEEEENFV

[9] = target: Dickkopf-related protein 1 (Homo sapiens) (UniProt O94907); assay: small molecules binding DKK1 protein – biochemical, small-molecule microarray, 635 nm fluorescence scan, primary screen (AID 1106); conditions: higher = more signal;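 also: score merges emission near 667 nm with signal to noise over three replicate slides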
Dickkopf-related protein 1 (Homo sapiens), sequence (O94907 whole entry, looked up): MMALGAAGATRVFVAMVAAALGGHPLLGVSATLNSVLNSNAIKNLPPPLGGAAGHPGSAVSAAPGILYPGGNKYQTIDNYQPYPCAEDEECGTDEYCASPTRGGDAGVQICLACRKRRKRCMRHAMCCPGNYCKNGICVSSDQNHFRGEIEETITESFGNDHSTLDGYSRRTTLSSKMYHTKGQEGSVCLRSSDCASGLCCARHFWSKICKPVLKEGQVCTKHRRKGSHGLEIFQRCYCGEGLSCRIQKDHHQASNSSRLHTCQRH

[10] = system: Inhibin beta A chain (activin A); assay: small molecules binding activin A – biochemical, small-molecule microarray, 635 nm fluorescence scan, primary screen (AID 1107); conditions: INHBA, higher = more signal;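 also: mouse activin A protein probed at 4.33 µg/mL on printed slides; score merges bound-protein fluorescence near 667 nm with spot signal-to-noise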
[11] = system: Human papillomavirus type 1a protein E7 (residues 44-93); assay: small molecules binding HPV E7 44-93 – biochemical, small-molecule microarray, residues 44-93, 635 nm fluorescence, primary screen (AID 1108); conditions: fluorescence 635 nm, higher = more signal;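 also: E7 fragment applied at 1 µg/mL in TBST for 1 h at 4 C; score combines spot fluorescence with its signal to noise ratio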
[12] = hepatitis C replication reporter changes, two-sided – Huh7 cells, luciferase reporter, HCV replication inhibitor project, primary screen (AID 1109); conditions: Huh7 HCV replicon luciferase reporter, 48 h; higher = more signal;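 also: huh7 hepatoma cells harbouring a luciferase neomycin HCV replicon reporter; luciferase luminescence as measure of HCV replicon replication; test concentration not given here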
[13] = target: Left-right determination factor 2 (Homo sapiens) (UniProt O00292); assay: small molecules binding LEFTY2 protein – biochemical, small-molecule microarray, 635 nm fluorescence scan, primary screen (AID 1110); conditions: higher = more signal
Left-right determination factor 2 (Homo sapiens), sequence (O00292 whole entry, looked up): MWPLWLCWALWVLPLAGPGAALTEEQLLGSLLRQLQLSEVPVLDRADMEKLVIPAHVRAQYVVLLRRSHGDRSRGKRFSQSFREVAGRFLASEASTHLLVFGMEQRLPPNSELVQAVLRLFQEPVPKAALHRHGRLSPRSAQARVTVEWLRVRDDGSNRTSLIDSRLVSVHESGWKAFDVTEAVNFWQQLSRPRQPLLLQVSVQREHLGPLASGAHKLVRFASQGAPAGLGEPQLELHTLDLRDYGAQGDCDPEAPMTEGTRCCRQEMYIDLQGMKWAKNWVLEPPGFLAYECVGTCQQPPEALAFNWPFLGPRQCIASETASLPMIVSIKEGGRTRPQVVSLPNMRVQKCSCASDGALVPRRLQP

[14] = target: Calmodulin-1 (Homo sapiens) (UniProt P0DP23); assay: small molecules binding calmodulin-1 with EGTA – biochemical, small-molecule microarray, Cy5-labelled CALM1, profiling panel (AID 1111); conditions: Cy5-CALM1 binding fluorescence, higher = more signal;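 also: labelled calmodulin applied in Tris saline Tween buffer holding calcium plus EGTA and DTT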
[15] = target: Calmodulin-1 (Homo sapiens) (UniProt P0DP23); assay: small molecules binding Ca-loaded calmodulin-1 – biochemical, small-molecule microarray, Cy5-labelled CALM1, plus calcium, artefact control for SMM control-protein annotation, profiling panel (AID 1112); conditions: Cy5-CALM1 binding fluorescence, higher = more signal;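 also: score merges spot fluorescence with signal to noise from triplicate slides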
[16] = probe aWnt5a binding to arrayed compounds – biochemical, biotinylated probe, 635/667 nm fluorescence, primary screen (AID 1113); conditions: small-molecule microarray, higher = more signal;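 also: score merges 667 nm fluorescence intensity with signal-to-noise per printed feature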
[17] = probe aShh binding to arrayed compounds – biochemical, biotinylated probe, 635/667 nm fluorescence, primary screen (AID 1114); conditions: small-molecule microarray, higher = more signal;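 also: probe is biotin-labelled aShh protein from a stem cell growth factor screen; measures binding of labelled protein to compounds printed on the slide; score merges feature fluorescence at 667 nm with signal-to-noise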
[18] = probe aNog binding to arrayed compounds – biochemical, biotinylated probe, 635/667 nm fluorescence, primary screen (AID 1115); conditions: small-molecule microarray, higher = more signal;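 also: probe is biotinylated aNog protein used at 0.15 µg/mL for 1 h at 4 C; z-score combines 667 nm fluorescence of each spot with its signal to noise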
[19] = target: Torsin-1A-interacting protein 1 (Homo sapiens) (UniProt Q5JTV8); assay: compound microarray binding of lysate hLAP1 – cell lysate, small-molecule microarray, COS7 lysate, 635/667 nm fluorescence, primary screen (AID 1116); conditions: 635 nm fluorescence, higher = more signal
Torsin-1A-interacting protein 1 (Homo sapiens), sequence (Q5JTV8 whole entry, looked up): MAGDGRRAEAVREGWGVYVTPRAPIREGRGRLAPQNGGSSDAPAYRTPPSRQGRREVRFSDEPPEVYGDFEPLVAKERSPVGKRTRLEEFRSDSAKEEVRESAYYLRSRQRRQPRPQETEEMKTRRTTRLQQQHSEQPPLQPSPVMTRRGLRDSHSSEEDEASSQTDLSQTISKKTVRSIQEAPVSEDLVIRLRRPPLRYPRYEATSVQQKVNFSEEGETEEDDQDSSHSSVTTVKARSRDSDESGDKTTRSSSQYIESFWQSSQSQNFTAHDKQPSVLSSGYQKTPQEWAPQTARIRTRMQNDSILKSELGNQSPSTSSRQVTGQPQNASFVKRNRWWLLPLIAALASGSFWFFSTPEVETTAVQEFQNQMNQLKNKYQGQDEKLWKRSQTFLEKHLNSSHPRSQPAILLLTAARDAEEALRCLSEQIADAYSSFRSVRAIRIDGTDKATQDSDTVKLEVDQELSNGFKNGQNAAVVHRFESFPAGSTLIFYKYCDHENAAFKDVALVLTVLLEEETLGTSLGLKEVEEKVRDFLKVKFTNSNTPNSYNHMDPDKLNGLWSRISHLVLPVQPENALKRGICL

[20] = target: Alpha-bungarotoxin (Bungarus multicinctus) (UniProt P60615); assay: compounds binding labelled alpha-BTX control protein – biochemical, small-molecule microarray, Alexa647 label, 635/667 nm fluorescence, artefact control for SMM control protein annotation, profiling panel (AID 1117); conditions: alpha-BTX-A647 binding fluorescence, higher = more signal
Alpha-bungarotoxin (Bungarus multicinctus), sequence (P60615 whole entry, looked up): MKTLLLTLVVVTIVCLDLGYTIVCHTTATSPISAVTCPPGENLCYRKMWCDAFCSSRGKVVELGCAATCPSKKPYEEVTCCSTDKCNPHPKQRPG

Compound	composite z-score [1]	composite z-score [2]	composite z-score [3]	z-score [4]	composite z-score [5]	composite z-score [6]	composite z-score [7]	composite z-score [8]	composite z-score [9]	composite z-score [10]	composite z-score [11]	z-score [12]	composite z-score [13]	composite z-score [14]	composite z-score [15]	composite z-score [16]	composite z-score [17]	composite z-score [18]	composite z-score [19]	composite z-score [20]
COCCOC(=O)N1C(=O)[C@@]2(c3cc(C#CCNC(N)=O)ccc31)[C@H](C(=O)N1CCN(c3ncccn3)CC1)[C@H]1C(=O)O[C@H](c3ccccc3)[C@H](c3ccccc3)N1[C@@H]2c1ccc(OCCO)cc1	1.08	0.223	0.329	-0.729 (inactive)	1.01	-0.0506	0.498	1.37	0.204	0.63	1.01	-0.801	0.188	0.392	0.0615	0.0031	-0.315	0.196	0.0481	1.82
[N-]=[N+]=Nc1ccccc1[C@H]1OC(c2ccc(OCCCO)cc2)=N[C@@]1(CCS(=O)(=O)c1ccccc1)C(=O)NCC(O)CO (stereo not given in full)	1.47	0.766	0.95	-0.662 (inactive)	1.24	0.933	-0.214	0.505	-0.415	0.899	1.46	-0.604	-0.671	1.15	0.211	0.027	0.0611	-0.62	1.93	1.21
COCCOC(=O)N1C(=O)[C@@]2(c3cc(C#CCCO)ccc31)[C@H](C(N)=O)[C@H]1C(=O)O[C@H](c3ccccc3)[C@H](c3ccccc3)N1[C@@H]2c1ccc(O)cc1	1.22	-0.163	0.489	0.477 (inactive)	0.344	-0.124	-0.376	-0.131	0.0665	0.275	-0.48	0.11	-0.142	-0.0162	0.461	-0.0197	-0.0035	0.0107	0.169	0.244
Cc1ccc(S[C@]2(C(=O)NCCCN(C)C)CC(=O)N(Cc3cc(C(F)(F)F)cc(C(F)(F)F)c3)[C@@H]2c2ccc(CO)cc2I)cc1	-0.0355	0.703	0.879	-0.0675 (inactive)	-0.833	-2.21	-1.18	-1.71	-1.53	0.835	-0.0139	-2.1	-0.664	0.325	0.764	0.299	0.242	1.73	0.215	0.0119
COCCOC(=O)N1C(=O)[C@@]2(c3cc(C#CC4(O)CCCCCC4)ccc31)[C@H](c1ccccc1OCCO)N1[C@H](c3ccccc3)[C@H](c3ccccc3)OC(=O)[C@H]1[C@@H]2C(=O)N1CCN(c2ncccn2)CC1	0.892	0.0468	-0.0635	0.514 (inactive)	1.12	1.03	0.484	1.18	0.991	0.244	0.0525	-2.18	0.46	0.156	-0.0855	-0.0944	0.0328	0.612	1.35	0.509
COc1ccc(C(O)C2C=CC3C(=O)N(Cc4ccccc4)C(=O)C3N2n2cnnc2)cc1OCc1ccccc1 (stereo not given)	0.504	-0.0756	0.432	-1.91 (inactive)	-0.245	0.332	-0.283	0.308	-0.192	0.586	0.958	-1.04	-0.355	0.0367	-0.485	-0.096	-0.18	0.393	0.383	0.161
C=CCOC(=O)[C@H]1[C@@H]2C(=O)O[C@@H](c3ccccc3)[C@@H](c3ccccc3)N2[C@@H](c2ccc(OCCOC(=O)[C@H]3C[C@H]4C(=O)N[C@@H](CCCCNC(C)=O)C(=O)N4[C@H]3c3ccc(O)cc3)cc2)[C@]12C(=O)Nc1ccc(I)cc12	1.33	-0.182	-0.717	-0.0027 (inactive)	0.707	1.11	0.506	1.26	0.667	1.02	0.804	-3.26	0.418	0.124	-0.732	-0.0236	0.123	-0.238	0.612	0.963
CO[C@H]1O[C@H](CO)[C@@H](OC(=O)Nc2ccc(C(F)(F)F)cc2)[C@H](OC(=O)Nc2ccc3c(c2)OCO3)[C@@H]1OC(=O)Nc1ccc2c(c1)OCO2	1.06	0.346	0.284	-1.29 (inactive)	1.41	1.2	0.587	0.527	0.711	0.543	0.335	-2.44	0.819	0.784	-0.764	0.101	0.221	1.71	1.34	0.943
O=C1C[C@@](C(=O)NC2CC2)(c2ccc([N+](=O)[O-])cc2)[C@@H](c2ccc(CO)cc2I)N1C1CCCCC1	1.02	0.666	-0.0524	-0.497 (inactive)	1.19	0.931	0.414	1.25	0.486	0.245	1.43	-1.97	0.434	0.581	-0.183	-0.101	0.0756	0.217	0.388	1.24
CC(C)OC(=O)C=C1C[C@@H](c2ccccn2)O[C@@H](c2ccccn2)O1	-0.152	-0.778	-1.68	1.08 (inactive)	0.627	0.201	0.891	1.1	1.47	1.21	-0.0187	-0.884	1.05	-1.38	-0.98	-0.0607	0.489	-0.457	0.429	0.6
COC(=O)[C@@]1(Cc2ccccc2)N=C(c2ccc(OCCCO)cc2)O[C@H]1c1ccccc1	1.65	0.206	0.893	6.38 (inactive)	0.0071	0.319	-1.08	-1.05	-0.862	0.599	0.968	-1.98	-1.06	0.288	-0.0316	-0.0647	0.261	1.14	2.32	1.93
